Data on 18 compounds can be found in PubChem BioAssay (EPA / NIEHS).

Experiment [1] has as its target Transcription factor E2F1 (Homo sapiens) (UniProt Q01094). The experiment can be described thus: ATG_E2F_CIS: Attagene CIS-FACTORIAL HepG2 Assay for human E2F Transcription Factor 1 (AID 2282935). As to conditions: HepG2 Attagene cis-reporter, E2F reporter RNA transcripts; actives raise or lower the signal. The method in brief: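 Transient MRTU transfection of HepG2; 24 h compound exposure; RNA → oligo(dT) RT → PCR → FAM label → HpaI cut → CE fluorescence. Gain/loss of signal fit against DMSO.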

Experiment [2] in a line: ATG_E_Box_CIS: Attagene CIS-FACTORIAL HepG2 Assay for human Enhancer Box (E-box) (AID 2282936). Conditions: HepG2 E-box cis-reporter transcription, actives raise or lower the signal. Summed up:
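Transiently transfected HepG2, endogenous TF-driven reporters, 24 h dosing. Readout: RT-PCR plus capillary electrophoresis of fluorescent reporter fragments. Gain or loss of signal fitted bidirectionally against DMSO baseline.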

Experiment [3] is described as follows: ATG_M_61_CIS: Attagene CIS-FACTORIAL HepG2 Assay for M61 Transcription Factor (Internal Marker) (AID 2282937). As to conditions: HepG2 Attagene CIS-FACTORIAL M61 internal marker reporter; actives raise or lower the signal. Summed up: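 HepG2 cells transiently transfected with cis-element-driven multiple reporter transcription units, dosed for 24 h. Reporter mRNA measured by RT-PCR, 6-FAM primer-extension labelling, HpaI digestion and capillary electrophoresis; bidirectional fit versus DMSO baseline.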

Experiment [4] is described as follows: ATG_EGR_CIS: Attagene CIS-FACTORIAL HepG2 Assay for human Early Growth Response 1 (EGR1) (AID 2282938). As to conditions: HepG2 Attagene CIS-FACTORIAL EGR reporter mRNA; actives raise or lower the signal. Summed up: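 HepG2 cells transiently transfected with cis-promoter-driven multiplexed reporter transcription units; reporter mRNA measured 24 h after compound dosing by RT-PCR, 6-FAM primer extension, HpaI digestion and capillary electrophoresis. Bidirectional fit versus DMSO baseline.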

The nature of experiment [5]: ATG_M_19_CIS: Attagene CIS-FACTORIAL HepG2 Assay for M19 Transcription Factor (Internal Marker) (AID 2282939). As to conditions: HepG2 Attagene CIS-FACTORIAL M19 internal marker reporter; actives raise or lower the signal. The method in brief: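 Chemical-treated HepG2 (24 h) with MRTU constructs; reporter transcripts detected by fluorescent RT-PCR fragment analysis on capillary electrophoresis. Internal background marker, DMSO as baseline.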

The nature of experiment [6]: ATG_ERE_CIS: Attagene CIS-FACTORIAL HepG2 Assay for Estrogen Response Element (ERE) (AID 2282940). As to conditions: HepG2 ERE cis-reporter, Attagene RNA transcript; actives raise or lower the signal. Summed up: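 Human liver cells (HepG2) bearing transiently transfected, promoter-regulated reporter units were exposed 24 h. Reporter mRNA induction was detected by capillary electrophoresis of labelled RT-PCR products and fitted bidirectionally to DMSO.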

A short description of experiment [7]: ATG_Ets_CIS: Attagene CIS-FACTORIAL HepG2 Assay for human Erythroblast Transformation Specific (ETS) (AID 2282941). As to conditions: HepG2 ETS cis-reporter transcription, actives raise or lower the signal. The method in brief: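 Multiplexed reporter transcript profiling: HepG2, 24 h treatment, total RNA to cDNA, PCR, 6-FAM labelling, HpaI cut, capillary electrophoresis. Gain- or loss-of-signal fitted against DMSO.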

The target of experiment [8] is Hepatocyte nuclear factor 3-beta (Homo sapiens) (UniProt Q9Y261). The experiment can be described thus: ATG_FoxA2_CIS: Attagene CIS-FACTORIAL HepG2 Assay for human Forkhead box A2 (FOXA2) (AID 2282942). Conditions: HepG2 cis-reporter transcription factor activity, 24 h; actives raise or lower the signal. Summed up:
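HepG2 cells transiently transfected with multiple cis-regulated reporter transcription units, dosed for 24 h. Reporter mRNA measured by RT-PCR, 6-FAM labelling, HpaI digestion and capillary electrophoresis; bidirectional fitting against DMSO baseline.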

Experiment [9] in a line: ATG_FoxO_CIS: Attagene CIS-FACTORIAL HepG2 Assay for human Forkhead box O (FoxO) (AID 2282943). As to conditions: HepG2 Attagene cis-reporter, FoxO element, mRNA; actives raise or lower the signal. Summed up: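 HepG2 cells transiently transfected with cis-element-driven reporter units report endogenous FoxO activity. After 24 h chemical exposure, reporter mRNA quantified by RT-PCR, fluorescent labeling, HpaI digestion and capillary electrophoresis; bidirectional fit versus DMSO.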

Experiment [10] in a line: ATG_GATA_CIS: Attagene CIS-FACTORIAL HepG2 Assay for human GATA Binding Protein (AID 2282944). Conditions: HepG2 GATA cis-element reporter, Attagene multiplex mRNA; actives raise or lower the signal. Summed up: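 Transfected cis-reporter HepG2 cells were treated with chemicals for 24 hours. Total RNA was then converted to cDNA, amplified with reporter-specific primers and analysed by fluorescent capillary electrophoresis, using DMSO-treated wells as baseline.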

What is called AC50 is the concentration giving half of the maximal activity seen.

Structures are written as SMILES. Several values for one entry are separate records, joined by “and”; a condition that tells them apart may be missing. Identical values can stand only once. A structure can be active in one record and inactive in another. Activity calls are given as the source filed them. How the source made its calls: active means hit-call score of the fitted dose curve at least 0.9, where 1 is the maximum; inactive means score below 0.9.

Sequence of Hepatocyte nuclear factor 3-beta (Homo sapiens) (Q9Y261 whole entry, looked up): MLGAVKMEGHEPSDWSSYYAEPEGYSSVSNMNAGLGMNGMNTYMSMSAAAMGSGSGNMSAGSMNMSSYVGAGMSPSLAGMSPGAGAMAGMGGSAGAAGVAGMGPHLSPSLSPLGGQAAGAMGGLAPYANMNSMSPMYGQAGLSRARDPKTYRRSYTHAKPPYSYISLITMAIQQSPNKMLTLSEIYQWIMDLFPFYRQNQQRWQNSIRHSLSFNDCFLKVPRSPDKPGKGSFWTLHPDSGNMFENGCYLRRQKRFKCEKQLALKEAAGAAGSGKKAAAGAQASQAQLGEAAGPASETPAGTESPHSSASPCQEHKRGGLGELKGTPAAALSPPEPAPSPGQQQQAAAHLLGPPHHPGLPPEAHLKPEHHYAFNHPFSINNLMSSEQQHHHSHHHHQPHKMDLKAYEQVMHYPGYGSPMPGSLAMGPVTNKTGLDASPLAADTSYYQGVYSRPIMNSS
Sequence of Transcription factor E2F1 (Homo sapiens) (Q01094 whole entry, looked up): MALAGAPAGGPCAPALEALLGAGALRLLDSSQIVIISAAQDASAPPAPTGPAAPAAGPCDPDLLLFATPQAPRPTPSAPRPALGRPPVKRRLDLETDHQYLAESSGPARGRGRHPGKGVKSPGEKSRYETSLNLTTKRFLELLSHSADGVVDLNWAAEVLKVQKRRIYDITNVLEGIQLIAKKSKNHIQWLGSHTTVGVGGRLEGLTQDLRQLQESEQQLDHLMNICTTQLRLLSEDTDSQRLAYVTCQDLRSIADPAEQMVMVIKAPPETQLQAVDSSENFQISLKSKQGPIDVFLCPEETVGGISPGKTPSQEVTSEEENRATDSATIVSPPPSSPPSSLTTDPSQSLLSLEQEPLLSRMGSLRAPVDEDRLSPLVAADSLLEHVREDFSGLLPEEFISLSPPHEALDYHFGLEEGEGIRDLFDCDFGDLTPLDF

On to `COC(=O)C=C(C)OP(=O)(OC)OC`, for which the compound was called inactive in experiment [1], in experiment [2], in experiment [3], in experiment [4], in [5] and in [6]. The compound was called inactive in experiment [7], in experiment [8], in [9] and in [10].

For the compound `CC1COC(Cn2cncn2)(c2ccc(Oc3ccc(Cl)cc3)cc2Cl)O1` (stereo not drawn), the outcome in experiment [1], in [2], in [3], in experiment [4], in experiment [5] and in [7] was inactive. Further, the compound was called inactive in experiment [8], in experiment [9] and in experiment [10]. The AC50 in experiment [6] is 0.245 µM (active).

In the case of `CNC(=S)S`, the compound was called inactive in [1], in [2], in experiment [3], in experiment [4], in [5] and in experiment [6]. Further, the result in experiment [7], in experiment [8], in experiment [9] and in [10] was inactive. In addition, the AC50 in [4] was 50 µM (active).

Consider `CC(C)C1(C)N=C(c2nc3ccccc3cc2C(=O)O)NC1=O` (stereo not drawn), for which the outcome in experiment [1], in experiment [2], in experiment [3], in [4], in experiment [5] and in experiment [6] was inactive. Further, the compound was classed as inactive in experiment [7], in [8], in experiment [9] and in experiment [10].

With `Fc1ccc(Oc2ccnc3cc(Cl)cc(Cl)c23)cc1`, the compound was called inactive in experiment [1], in experiment [3], in experiment [4], in experiment [5], in experiment [6] and in [7]. Moreover, the compound was classed as inactive in experiment [8], in [9] and in experiment [10]. Besides, the AC50 in experiment [2] was 5.95 µM (active).

As to `CCCC1COC(Cn2cncn2)(c2ccc(Cl)cc2Cl)O1` (stereo not drawn), the results for the AC50 in [1], in experiment [6] and in experiment [7] were 85.1 µM (active), 1.71 µM (active) and 58 µM (active), respectively. The result in experiment [1], in experiment [2], in experiment [3], in experiment [4], in experiment [5] and in [6] was inactive. The outcome in experiment [7], in [8], in experiment [9] and in [10] was inactive.

For the compound `CNC(=O)ON=CC(C)(C)SC`, the AC50 in [1] was 149 µM (active). In addition, the result in experiment [1], in [2], in [3], in experiment [4], in experiment [5] and in experiment [6] was inactive. The outcome in experiment [7], in [8], in experiment [9] and in experiment [10] was inactive.

In the case of `CCOP(=S)(OCC)SCn1c(=O)oc2cc(Cl)ccc21`, the call in experiment [1], in experiment [2], in experiment [3], in experiment [4], in experiment [5] and in experiment [6] was inactive. The compound was called inactive in experiment [8], in [9] and in [10]. Besides, in experiment [7], the AC50 was 50 µM (active).

For `N#CC(CCc1ccc(Cl)cc1)(Cn1cncn1)c1ccccc1` (stereo not drawn), the compound was called inactive in experiment [1], in [2], in experiment [3], in experiment [4], in [5] and in experiment [6]. The compound was classed as inactive in experiment [7], in [8], in experiment [9] and in experiment [10].

As for `N#Cc1cc(Br)c(O)c(Br)c1`, the call in [1], in experiment [2], in experiment [3], in experiment [4], in experiment [5] and in experiment [7] was inactive. Moreover, the compound was called inactive in experiment [8], in experiment [9] and in [10]. The AC50 in [6] is 6.61 µM (active).

As for `CCCCOC(=O)c1ccccc1C(=O)OCCCC`, the outcome in [1], in experiment [2], in experiment [3], in [4], in experiment [5] and in [7] was inactive. Also, the compound was classed as inactive in [8], in [9] and in experiment [10]. In addition, the AC50 is 34.1 µM (active) in [4] and 50 µM (active) [middle of 5 runs] in [6].

`CCc1nn(C)c(C(=O)NCc2ccc(C(C)(C)C)cc2)c1Cl`: the result in [1], in experiment [2], in [3], in experiment [4], in [5] and in experiment [6] was inactive. Besides, the compound was classed as inactive in experiment [7], in experiment [8], in [9] and in experiment [10].

Regarding `CS/C(C)=N/OC(=O)N(C)SN(C)C(=O)O/N=C(\C)SC`, the call in [1], in experiment [2], in [3], in experiment [4], in experiment [5] and in experiment [6] was inactive. For the same compound, the outcome in [7], in experiment [8], in experiment [9] and in experiment [10] was inactive.

Turning to `COc1ccc(C(c2ccc(OC)cc2)C(Cl)(Cl)Cl)cc1`, the outcome in [1], in experiment [2], in [3], in [4], in experiment [5] and in experiment [6] was inactive. The compound was called inactive in [7], in experiment [8], in [9] and in experiment [10]. The AC50 is 27 µM (active) and 5.64 µM (active) in [2]; 5.09 µM (active) [middle of 4 runs] in experiment [6].

As to `CO/C=C(/C(=O)OC)c1ccccc1Oc1cc(Oc2ccccc2C#N)ncn1`, the outcome in [1], in [2], in [3], in experiment [4], in [5] and in experiment [6] was inactive. Also, the compound was classed as inactive in experiment [7], in [8], in [9] and in experiment [10]. In [4], the AC50 was 11.7 µM (active) and 13.8 µM (active).

As to `C=CCC1=C(C)C(OC(=O)C2C(C=C(C)C)C2(C)C)CC1=O` (stereo not drawn), the AC50 in experiment [1] is 132 µM (active); in experiment [2], 46.9 µM (active); in [4], 33.4 µM (active) [middle of 5 runs]; in [5], 161 µM (active); in experiment [6], 35 µM (active) and 26.7 µM (active) and 12.7 µM (active); in experiment [7], 163 µM (active). Also, the AC50 was 83.3 µM (active) and 125 µM (active) and 50 µM (active) in experiment [8]; 152 µM (active) in [9]. The compound was called inactive in experiment [1], in experiment [2], in experiment [3], in experiment [4], in [5] and in [6]. In addition, the outcome in experiment [7], in [8], in [9] and in experiment [10] was inactive.

Take `CCCN(CCC)c1c([N+](=O)[O-])cc(S(N)(=O)=O)cc1[N+](=O)[O-]`: the outcome in [1], in experiment [2], in experiment [3], in experiment [4], in [5] and in experiment [6] was inactive. Further, the compound was classed as inactive in [7], in experiment [8], in [9] and in experiment [10].

`CCCCNC(=O)OCC#CI`: the call in experiment [1], in experiment [2], in experiment [3], in experiment [4], in [5] and in experiment [6] was inactive. Further, the compound was called inactive in experiment [7], in experiment [8], in experiment [9] and in [10]. In addition, the AC50 is 145 µM (active) in [2]; 33.4 µM (active) in [4]; 48.7 µM (active) in experiment [7]; 173 µM (active) in experiment [8]; 26.4 µM (active) in [9]; 49.2 µM (active) in [10].
